This is an account of results in PubChem BioAssay (Tox21).

A short description of experiment [1]: qHTS assay for small molecules that induce genotoxicity in human embryonic kidney cells expressing luciferase-tagged ATAD5 (AID 651632). Further: nearly all actives have a fitted effect of over 15% in size. Further: potency means the concentration at half of the fitted maximal effect. In a few lines: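 HEK293T cells carrying a luciferase reporter tagged to ATAD5 were exposed to compound or DMSO vehicle for 16 hr at 37C, 5% CO2. Amplite was added, and after 30 min at room temperature luciferase activity was read as a marker of ATAD5 induction.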
Background: In qHTS, concentration-response curves come from the screen itself.

Experiment [2] can be described thus: qHTS assay for small molecules that induce genotoxicity in human embryonic kidney cells expressing luciferase-tagged ATAD5 - cell viability (AID 651634; calls by dose curve; further: nearly all actives have a fitted effect of over 25% in size). The method in brief: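 HEK293T cells expressing luciferase-tagged ATAD5 were exposed to compound or DMSO for 15.5 hr at 37C, 5% CO2. Viability was then read as live-cell protease activity by CellTiter-Fluor fluorescence after 30 min at 37C.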

Experiment [3] can be described thus: qHTS assay for small molecule disruptors of the mitochondrial membrane potential - cell viability (AID 720634; calls by dose curve;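 further: human HepG2 liver cancer cells; series mostly up to about 83 µM; nearly all actives have a fitted effect of over 20% in size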). In a few lines: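 HepG2 cells seeded overnight at 37 C, then exposed to compound or DMSO for 1 hr at 37 C, 5% CO2. m-MPI dye added, then CellTiter-Glo for 30 min at room temperature; viability read as ATP luminescence.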
Experiment [4] can be described thus: qHTS assay to test for compound auto fluorescence at 590 nm (red) in HepG2 cells (AID 720674). In a few lines:
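Seeding: 2,000 HepG2 cells/well, MEM/10% FBS, overnight 37 C. Dosing: compound vs DMSO. Incubation: 1 hr, 37 C, 5% CO2. Read: fluorescence 540 ex/590 em, Rose Bengal sodium as red reference.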

The nature of experiment [5]: qHTS assay to test for compound auto fluorescence at 535 nm (green) in HepG2 cells (AID 720675).
The nature of experiment [6]: qHTS assay to test for compound auto fluorescence at 460 nm (blue) in HEK293 cells (AID 720678). The method in brief: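 Blue read-out at excitation 405 nm and emission 460 nm follows overnight compound exposure of HEK293 cells at 37C in 5% CO2. Activity is given as auto fluorescence equivalency to triamterene.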
Experiment [7] can be described thus: qHTS assay to test for compound auto fluorescence at 590 nm (red) in HEK293 cells (AID 720679). The method in brief:
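Red channel, Ex/Em 540/590nm; signal expressed as equivalency to Rose Bengal sodium. HEK293, 2,000 cells/well, 10% dialyzed FBS; 23 nL compound pinned after 4-5 hr attachment; overnight 37C/5% CO2 before reading.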

Experiment [8] in a line: qHTS assay for small molecule disruptors of the mitochondrial membrane potential (AID 720635). Further: potency means the concentration at half of the fitted maximal effect. The method in brief: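 HepG2 cells exposed to compound 1 hr at 37C, then Mito-MPS dye 30 min. Ratio read of aggregate (540/590 nm) versus monomer (490/535 nm) fluorescence.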
A short description of experiment [9]: qHTS assay for small molecule agonists of the p53 signaling pathway - cell viability (AID 651633; calls by dose curve;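 further: p53RE-bla HCT reporter cells with a stable beta-lactamase p53 reporter; series mostly up to about 83 µM; nearly all actives have a fitted effect of over 30% in size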). The method in brief:
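p53RE-bla cells were treated with compound for 16 hours at 37 C. Cytotoxicity was then measured as CellTiter-Glo luminescence after 30 min at room temperature.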

Unmarked numbers belong to inactive results. Results filed as inconclusive are left out. The source made the active and inactive calls. Unless noted, the call rests on the fitted dose curve; in most records, active means well fitted curve in the direction sought with a large enough effect in the repeat runs; inconclusive means weak or mixed curves; inactive means no such curve, though single readings can be large; an effect the other way counts as inactive or inconclusive.
On the % scale 0 is the no-effect control and ±100 the full control effect.

On to `Cc1onc(-c2ccccc2)c1-c1ccc(S(N)(=O)=O)cc1`, for which the Potency entry in experiment [1], in [2], in [3] and in experiment [6] was “inactive” in each case. Besides, the compound was called inactive in [4], in experiment [5] and in experiment [7].
In the case of `C=CC(=O)N1CCOCC1`, the Potency entry in [1], in [2] and in [6] was “inactive” in each case. The compound was classed as inactive in [5].
For `CCCc1ccccc1O`, the Potency result in experiment [1], in experiment [2] and in experiment [6] was “inactive” each time. Further, the Potency in [8] is 27.3 µM (active). The compound was called inactive in experiment [4] and in experiment [7].
In the case of `C(=C(c1ccccc1)c1ccccc1)c1ccccc1`, the Potency result in [2], in [3] and in experiment [6] was “inactive” throughout. The Potency in experiment [8] is 30.6 µM (active). Moreover, the compound was called inactive in [4], in experiment [5] and in experiment [7].
As to `CNc1ncnc2nc[nH]c12`, the Potency entry in [9], in [2], in [3] and in experiment [6] was “inactive” throughout. Besides, the Potency in experiment [8] is 2.48 µM (active). Further, in experiment [7], the call was inactive.
Consider `CN(C)C(=O)C(CCN1CCC(O)(c2ccc(Cl)cc2)CC1)(c1ccccc1)c1ccccc1`, for which the Potency result in experiment [1], in experiment [3] and in experiment [6] was “inactive” throughout. The compound was classed as inactive in [5] and in experiment [7].
With `CC(C)COC(=O)C(C)C`, the Potency result in experiment [1], in experiment [2], in experiment [3], in experiment [8] and in [6] was “inactive” throughout. For the same compound, the outcome in [4] and in experiment [5] was inactive.
For the compound `CC(C)c1ccc2oc3nc(N)c(C(=O)O)cc3c(=O)c2c1`, the Potency in [1] is 4.73 µM (active). For the same compound, the Potency result in experiment [2], in [3] and in [6] was “inactive” each time. Also, the call in experiment [4], in experiment [5] and in experiment [7] was inactive.
For the compound `O=C(O)c1ccccc1-c1ccc(C(F)(F)F)cc1`, the Potency entry in experiment [1], in experiment [2], in [3] and in [6] was “inactive” in each case. In addition, the result in [4], in experiment [5] and in [7] was inactive.
With `CCCCC=O`, the Potency entry in experiment [1], in experiment [2], in experiment [3], in experiment [8] and in experiment [6] was “inactive” throughout. Moreover, the compound was classed as inactive in experiment [4], in experiment [5] and in experiment [7].
In the case of `CCCCCCCCCCCCCCC`, the Potency entry in experiment [1], in experiment [2], in experiment [3], in experiment [8] and in [6] was “inactive” throughout. Besides, the result in [4] and in experiment [5] was inactive.
In the case of `CC1=CC(=O)CCC1`, the Potency result in experiment [1], in [2], in [3], in experiment [8] and in experiment [6] was “inactive” each time. Also, the compound was called inactive in experiment [4] and in [7].
In the case of `COc1nc(C)nc(N)n1`, the Potency entry in experiment [9], in [2], in [3] and in experiment [6] was “inactive” each time. Moreover, in [4], the compound was classed as inactive.
Regarding `CSc1ccc(C=O)cc1`, the Potency result in experiment [1], in experiment [2], in experiment [3], in experiment [8] and in experiment [6] was “inactive” throughout. The result in experiment [4] and in experiment [5] was inactive.
With `NCCNC(=O)c1ccc(Cl)cn1`, the Potency entry in experiment [9], in experiment [2], in experiment [3] and in [6] was “inactive” throughout. In addition, the compound was called inactive in experiment [4], in [5] and in experiment [7].
Turning to `CC1(C)SC(C)(C)SC(C)(C)S1`, the Potency entry in [2], in [3], in [8] and in experiment [6] was “inactive” throughout. Also, the compound was classed as inactive in experiment [5] and in experiment [7].
`CC(C)c1cccc(C(C)C)c1N`: the Potency entry in experiment [9], in experiment [2], in experiment [3], in experiment [8] and in experiment [6] was “inactive” in each case. Besides, the compound was called inactive in [4], in [5] and in [7].
Consider `CCCC(=O)O[C@]1(C(=O)CCl)[C@@H](C)C[C@H]2[C@@H]3CCC4=CC(=O)C=C[C@]4(C)[C@@]3(F)C(=O)C[C@@]21C`, for which the Potency result in [1], in experiment [2], in [3] and in experiment [6] was “inactive” each time. Further, the Potency in [8] is 23.7 µM (active). Besides, the call in experiment [5] was inactive.
For `CC(C)(C)CC(C)(C)N`, the Potency result in [1], in experiment [2], in [3], in [8] and in [6] was “inactive” each time. The call in experiment [4], in [5] and in experiment [7] was inactive.
Consider `CCCOc1ccccc1-c1nc2n[nH]nc2c(=O)[nH]1`, for which the Potency entry in experiment [9], in experiment [2], in [3] and in [6] was “inactive” in each case. The result in experiment [4], in experiment [5] and in experiment [7] was inactive.
Turning to `Nc1[nH]c(=O)ncc1F`, the Potency result in [9], in experiment [2], in experiment [3] and in experiment [8] was “inactive” in each case. In addition, the fluorescence, relative to Rose Bengal in experiment [4] is -0.615% [at 18.6 µM]. In addition, the fluorescence, % of fluorescein control in experiment [5] was 0.005% [at 18.6 µM]. Further, the fluorescence, % of triamterene in experiment [6] was 0.082% [at 18.6 µM].
For `CN(C)C(=O)Nc1ccccc1`, the Potency result in experiment [2], in [3] and in [6] was “inactive” each time. For the same compound, the compound was called inactive in [5] and in experiment [7].
With `NC(=O)c1c(Cl)cccc1Cl`, the Potency entry in experiment [1], in experiment [2], in [3] and in experiment [6] was “inactive” throughout. For the same compound, the result in experiment [4], in [5] and in [7] was inactive.
For the compound `CCCCCC[C@@H](CCC)C(=O)O`, the Potency result in experiment [2], in experiment [3], in experiment [8] and in experiment [6] was “inactive” throughout. Further, in experiment [5], the compound was classed as inactive.
In the case of `OC/C=C/c1ccccc1`, the Potency entry in experiment [9], in [2], in experiment [3] and in experiment [6] was “inactive” in each case. In addition, the compound was called inactive in [4] and in experiment [7].
For the compound `COC(=O)c1ccc(C(=O)OC)c(C(=O)OC)c1`, the Potency result in experiment [1], in experiment [2], in experiment [3], in [8] and in [6] was “inactive” throughout. Also, the compound was classed as inactive in experiment [4], in experiment [5] and in experiment [7].
With `CCN(CC)S(=O)(=O)c1ccc(C(=O)O)cc1`, the Potency result in [1], in experiment [2], in experiment [3] and in experiment [6] was “inactive” throughout. For the same compound, the result in [4], in [5] and in [7] was inactive.
